According to PubChem BioAssay (EPA / NIEHS):
Where “and” joins values, the source holds several entries; their conditions need not be identical. Equal values may be shown once. Some structures have more than one record in an assay (separate samples or runs), and their calls can disagree. Calls of active or inactive are those of the source. The calls were made as follows: active = hit-call score of the fitted dose curve at least 0.9, where 1 is the maximum; inactive = score below 0.9.

Test: APR_HepG2_CellLoss_72hr: Apredica 72-hour HepG2 Assay for Cell Loss (AID 2282915)
Details: high-content imaging
Method: APR_HepG2_72hr is a cell-based, multiplexed-readout assay that uses HepG2, a human liver cell line, with measurements taken at 72 hours after chemical dosing in a 384-well plate.APR_HepG2_CellLoss_72hr is one of 10 assay component(s) measured or calculated from the APR_HepG2_72hr assay. It is designed to make measurements of cell number, a form of viability reporter, as detected with fluorescence intensity signals by HCS Fluorescent Imaging technology.Data from the assay component APR_HepG2_CellLoss_72hr was analyzed into 1 assay endpoint. This assay endpoint, APR_HepG2_CellLoss_72hr, was analyzed with bidirectional fitting relative to DMSO as the negative control and baseline of activity. Using a type of viability reporter, measures of all nuclear dna for gain or loss-of-signal activity can be used to understand the viability at the cellular-level. Furthermore, this assay endpoint can be referred to as a secondary readout, because this assay has produced multiple assay endpoints where this one serves a viability function. To generalize the intended target to other relatable targets, this assay endpoint is annotated to the cell cycle intended target family, where the subfamily is proliferation.
Cells were treated with dimethyl sulfoxide (DMSO) as a solvent control at a final concentration of 0.5% v/v or with compounds in DMSO with a resulting final DMSO concentration of 0.5% v/v. Compound treatment was done at concentrations of 0.39, 0.78, 1.56, 3.12, 6.24, 12.5, 25, 50, 100, and 200 uM in duplicate on each plate. Cells were treated with compounds for 1, 24, or 72 hr. Carbonyl […] m-chloro-phenylhydrazone (CCCP) and taxol were used as positive controls for mitochondrial function and cytoskeletal stability, respectively; DMSO served as the negative control for this experiment. Cells were fixed by the direct addition of 50 uL formaldehyde in Hank's Balanced Salt Solution (HBSS) to a final concentration of 3.7%. After incubation in the fixation medium for 30 min at room temperature (293-298 K), cells were rinsed twice with HBSS and treated with cell permeabilization buffer (16 uL of 0.5% Triton X-100) for 10 min at room temperature (293-298 K) before labeling. For mitochondrial membrane potential and mitochondrial measurements, pre-fixed cells were incubated with 50 uL of MitoTracker Red CMXRos (Invitrogen) at a concentration of 250 nM for 30 min before fixation. In the remaining cases, post-fixed cells were labeled by incubation with a multiplexed mixture of primary antibodies in HBSS for 60 min at room temperature (293-298 K) to detect immunoreactivity of c-Jun (1:500), phospho-histone H3 (1:100), phospho-histone H2A.x (1:200), p53 (1:400), alpha-tubulin (1:200) and Hoechst 33342 (2 ug/mL). Cells were labeled for multiplexed imaging on two separate plates: a) Hoechst 33342, MitoTracker Red, phospho-histone H3, and alpha-tubulin, and b) Hoechst 33342, phospho-histone H2A.x, and c-Jun. A final rinse with HBSS (50 uL) was performed before analysis. The primary and secondary antibodies for the proteins were phospho-histone H3 (rabbit anti-phospho-histone H3 and FITC-donkey anti-rabbit IgG), phospho-histone H2A.x (mouse anti-phospho-histone H2A.x and FITC-donkey anti-mouse IgG), c-Jun (rabbit anti-phospho-c-Jun and Cy3-donkey anti-rabbit IgG), p53 (sheep anti-p53 and Cy5-donkey anti-sheep IgG), alpha-tubulin (mouse anti-alpha-tubulin and Cy5-donkey anti-mouse IgG). These antibodies are available as the CellCiphr HepG2 assay kit (Millipore).Digital images of each well were captured using a Cellomics ArrayScan VTI (Thermo Scientific Cellomics) (0.8 NA objective, 0.63x optical coupler, and XF-93 filter set) at 20x magnification. The images were acquired using the autofocus feature of the ArrayScan instrument, which entails the following steps. First, the camera focuses on channel 1 (Hoechst 33342), where nuclei are identified. Second, a Z offset of 1 um is used for capturing mitochondria (MitoTracker Red). […]
In the case of `N#Cc1c(Cl)c(Cl)c(Cl)c(C#N)c1Cl`, the AC50 is reported as 0.452 µM (active).
With `CCc1ccc(C(=O)NN(C(=O)c2cc(C)cc(C)c2)C(C)(C)C)cc1` the AC50 was 43.6 µM (active).
For `CCOC1Oc2ccc(OS(C)(=O)=O)cc2C1(C)C` (stereo not given), the AC50 was 46.1 µM (active).
In the case of `Cc1cc(C)nc(NC(=O)NS(=O)(=O)c2ccccc2C(=O)OC2COC2)n1`, the outcome is reported as “inactive”.
With `CC(C)OC(=O)Nc1cccc(Cl)c1` the outcome was “inactive”.
With `CC[C@H](C)[C@H]1O[C@]2(C=C[C@@H]1C)C[C@@H]1C[C@@H](C/C=C(\C)[C@@H](O[C@H]3C[C@H](OC)[C@@H](O[C@H]4C[C@H](OC)[C@@H](O)[C@H](C)O4)[C@H](C)O3)[C@@H](C)/C=C/C=C3\CO[C@@H]4[C@H](O)C(C)=C[C@@H](C(=O)O1)[C@]34O)O2` (tested in a mixture with another compound) the outcome was “inactive”.
With `OCCOc1ccccc1` the outcome was “inactive”.
For `CCS(=O)(=O)c1cccnc1S(=O)(=O)NC(=O)Nc1nc(OC)cc(OC)n1`, the outcome was “inactive”.
For `N#CN`, the outcome was “inactive”.
For `CCC(C)Nc1c([N+](=O)[O-])cc(C(C)(C)C)cc1[N+](=O)[O-]` (stereo not given), the AC50 was 64.9 µM (active).
For `CCC(C)(C)C(=O)OC1=C(c2ccc(Cl)cc2Cl)C(=O)OC12CCCCC2`, the AC50 was 133 µM (active).
With `COc1cc(OC)nc(NC(=O)NS(=O)(=O)c2cc(NC=O)ccc2C(=O)N(C)C)n1` the outcome was “inactive”.
In the case of `ClC1C(Cl)C(Cl)C(Cl)C(Cl)C1Cl` (stereo not given), the AC50 is reported as 57.2 µM (active) and the outcome is reported as “inactive”.
For `CC(C)N(C(=O)COc1nnc(C(F)(F)F)s1)c1ccc(F)cc1`, the AC50 was 37.6 µM (active).
For `O=[N+]([O-])c1c(Cl)c(Cl)c(Cl)c(Cl)c1Cl`, the outcome was “inactive”.
With `COP(=O)(OC)OC=C(Cl)Cl` the AC50 was 78 µM (active).
In the case of `C[C@H]1[C@H](c2ccc(Cl)cc2)SC(=O)N1C(=O)NC1CCCCC1`, the AC50 is reported as 33.5 µM (active).
For `C#CCN1C(=O)COc2cc(F)c(N3C(=O)C4=C(CCCC4)C3=O)cc21`, the outcome was “inactive”.
For `CC1(C)C(C=C(Cl)Cl)C1C(=O)OC(C#N)c1ccc(F)c(Oc2ccccc2)c1` (stereo not given), the outcome was “inactive”.
For `Cc1[nH]c(=O)n(C(C)(C)C)c(=O)c1Cl`, the outcome was “inactive”.
For `O=C(O)COc1ccc(Cl)cc1Cl`, the outcome was “inactive”.
In the case of `CNC(=O)CSP(=S)(OC)OC`, the outcome is reported as “inactive”.
For `O=C(Nc1ccccc1)Nc1cnns1`, the AC50 was 90.8 µM (active).
With `CCC(C)(NC(=O)c1cc(Cl)c(C)c(Cl)c1)C(=O)CCl` (stereo not given) the outcome was “inactive”.
For `COC(=O)c1ccccc1CS(=O)(=O)NC(=O)Nc1nc(OC)cc(OC)n1`, the outcome was “inactive”.
For `O=C1c2ccccc2C(=O)N1SC(Cl)(Cl)Cl`, the AC50 was 30.8 µM (active).
In the case of `Oc1ccc(Cl)cc1Cc1ccccc1`, the outcome is reported as “inactive” and the AC50 is reported as 70 µM (active) [middle of 6 runs].
With `CCOc1nc(NC)nc(NC(=O)NS(=O)(=O)c2ccccc2C(=O)OC)n1` the outcome was “inactive”.
In the case of `O=C(NC(=O)c1c(F)cccc1F)Nc1ccc(OC(F)(F)C(F)OC(F)(F)F)c(Cl)c1` (stereo not given), the outcome is reported as “inactive”.
For `COc1nn(CSP(=S)(OC)OC)c(=O)s1`, the outcome was “inactive”.
For `CC1(c2ccc(Oc3ccccc3)cc2)OC(=O)N(Nc2ccccc2)C1=O` (stereo not given), the AC50 was 32.6 µM (active).
For `COC(=O)c1ccccc1S(=O)(=O)NC(=O)N(C)c1nc(C)nc(OC)n1`, the outcome was “inactive”.
For `CN1CSC(=S)N(C)C1`, the AC50 was 21.9 µM (active).
In the case of `Oc1cc(Cl)ccc1Oc1ccc(Cl)cc1Cl`, the AC50 is reported as 35.3 µM (active) and 26.9 µM (active) and 67 µM (active).
With `CC(C)(C)C(O)C(Oc1ccc(Cl)cc1)n1cncn1` (stereo not given) the outcome was “inactive” and the AC50 was 90.5 µM (active) and 96.3 µM (active) and 36.1 µM (active).
In the case of `CCCN(CCC)c1c([N+](=O)[O-])cc(C(F)(F)F)cc1[N+](=O)[O-]`, the AC50 is reported as 109 µM (active).
In the case of `CNC(=O)/C=C(\C)OP(=O)(OC)OC`, the outcome is reported as “inactive”.
